Experimental data reported in PubChem BioAssay AID1159580 (chemical genetic matrix, 2015).
Several values for one entry are separate records, joined by “and”; a condition that tells them apart may be missing. Equal values may be shown once. Among all 5,500 compounds or so, about 2,000 (36%) were called active. Inconclusive results (about 18%) are left out. No stated cut-off is given here; in the data, active means normalized growth mostly below about 0.91 (no sharp cut-off); inconclusive means no clear call, values can overlap the other calls; inactive means mostly above about 0.92. This is one part of the list.

Experiment: chemical genetic growth profiling, strain panel (AID 1159580);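 further: tested at 20 µM; growth read once vehicle control cultures reached saturation at 30 °C; 1 = growth at the plate median or of vehicle wells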
Conditions: S. cerevisiae deletion strains, growth OD
[1] = locus YGR229C, strain SMI1, stronger effect = lower value
[2] = locus YMR307W, strain GAS1, stronger effect = lower value
[3] = locus YNL322C, strain KRE1, stronger effect = lower value

Measured: normalized growth

C=C/C(C)=C/[C@@]1(C)SC(=O)C(C)=C1O
inactive: locus YAL040C, strain CLN3, stronger effect = lower value 0.998 | locus YCL061C, strain MRC1 (second series), stronger effect = lower value 1 | locus YDR150W, strain NUM1, stronger effect = lower value 1.01 | locus YDR363W, strain ESC2, stronger effect = lower value 1.02 | locus YER002W, strain NOP16, stronger effect = lower value 0.986 | locus YGR078C, strain PAC10, stronger effect = lower value 1.01 | [1] 1.01 | locus YJR075W, strain HOC1, stronger effect = lower value 1 | [2] 0.998 | locus YNL175C, strain NOP13, stronger effect = lower value 0.996 | locus YNL197C, strain WHI3, stronger effect = lower value 1 | locus YNL224C, strain SQS1, stronger effect = lower value 1 | [3] 0.999 | locus YOR083W, strain WHI5 (second series), stronger effect = lower value 0.999

C/C1=C/CC(C)(C)/C=C/C/C(C)=C/CC1
active: locus YDL074C, strain BRE1, stronger effect = lower value 0.769 | locus YDR162C, strain NBP2, stronger effect = lower value 0.611 | [1] 0.389 | locus YLR039C, strain RIC1, stronger effect = lower value 0.651 | [2] 0.536 | locus YOR184W, strain ser1, stronger effect = lower value 0.865 | locus YPL055C, strain LGE1, stronger effect = lower value 0.76
inactive: locus YAL021C, strain ccr4, stronger effect = lower value 1.04 | locus YAL026C, strain drs2, stronger effect = lower value 0.983 | locus YAL030W, strain snc1, stronger effect = lower value 0.99 | locus YBL061C, strain skt5, stronger effect = lower value 0.985 | locus YBR009C, strain hhf1, stronger effect = lower value 0.983 | locus YBR021W, strain FUR4, stronger effect = lower value 0.95 | locus YBR023C, strain chs3, stronger effect = lower value 0.99 | locus YBR171W, strain sec66, stronger effect = lower value 0.953 | locus YBR229C, strain ROT2, stronger effect = lower value 1.03 | locus YBR231C, strain swc5, stronger effect = lower value 0.977 | locus YBR279W, strain paf1, stronger effect = lower value 0.999 | locus YCL011C, strain gbp2, stronger effect = lower value 1.02 | locus YCL016C, strain dcc1, stronger effect = lower value 1.01 | locus YCL029C, strain bik1, stronger effect = lower value 1.03 | locus YCL061C, strain MRC1, stronger effect = lower value 0.988 | locus YCL069W, strain vba3, stronger effect = lower value 0.991 | locus YCR088W, strain abp1, stronger effect = lower value 0.981 | locus YDL005C, strain med2, stronger effect = lower value 0.966 | locus YDL035C, strain GPR1, stronger effect = lower value 0.91 | locus YDL040C, strain nat1, stronger effect = lower value 0.987 | locus YDL101C, strain DUN1, stronger effect = lower value 1.01 | locus YDL185W, strain tfp1, stronger effect = lower value 1 | locus YDL192W, strain arf1, stronger effect = lower value 0.988 | locus YDR001C, strain nth1, stronger effect = lower value 0.985 | locus YDR069C, strain doa4, stronger effect = lower value 0.989 | locus YDR101C, strain arx1, stronger effect = lower value 0.991 | locus YDR137W, strain rgp1, stronger effect = lower value 0.973 | locus YDR159W, strain sac3, stronger effect = lower value 0.975 | locus YDR195W, strain ref2 0.951 | locus YDR297W, strain sur2, stronger effect = lower value 0.988 | locus YDR318W, strain mcm21, stronger effect = lower value 1.01 | locus YDR334W, strain swr1, stronger effect = lower value 0.981 | locus YDR335W, strain msn5, stronger effect = lower value 0.998 | locus YDR388W, stronger effect = lower value 0.998 | locus YDR392W, strain spt3, stronger effect = lower value 0.961 | locus YDR502C, strain sam2, stronger effect = lower value 0.983 | locus YEL003W, strain gim4, stronger effect = lower value 0.983 | locus YEL037C, strain rad23, stronger effect = lower value 0.984 | locus YEL061C, strain CIN8 (second series), stronger effect = lower value 0.982 | locus YEL061C, strain CIN8, stronger effect = lower value 0.988 | locus YER015W, strain faa2, stronger effect = lower value 1 | locus YER016W, strain bim1, stronger effect = lower value 0.987 | locus YER110C, stronger effect = lower value 1.01 | locus YER111C, strain swi4, stronger effect = lower value 0.968 | locus YER155C, strain BEM2 (second series), stronger effect = lower value 1.01 | locus YER155C, strain BEM2, stronger effect = lower value 1 | locus YER167W, strain BCK2, stronger effect = lower value 0.98 | locus YFR010W, strain ubp6, stronger effect = lower value 0.978 | locus YGL078C, strain dbp3, stronger effect = lower value 0.985 | locus YGL086W, strain mad1, stronger effect = lower value 1 | locus YGL167C, strain pmr1, stronger effect = lower value 0.977 | locus YGL173C, strain kem1, stronger effect = lower value 0.96 | locus YGL227W, strain vid30, stronger effect = lower value 0.978 | locus YGL240W, strain doc1, stronger effect = lower value 0.956 | locus YGL248W, strain PDE1, stronger effect = lower value 1.01 | locus YGL253W, strain hxk2, stronger effect = lower value 0.957 | locus YGR135W, strain pre9, stronger effect = lower value 0.967 | locus YGR252W, strain gcn5, stronger effect = lower value 1.01 | locus YHR013C, strain ard1, stronger effect = lower value 1 | locus YHR027C, strain rpn1, stronger effect = lower value 0.97 | locus YHR079C, strain IRE1 (second series), stronger effect = lower value 1.01 | locus YHR079C, strain IRE1, stronger effect = lower value 1.02 | locus YHR094C, strain hxt1, stronger effect = lower value 1.01 | locus YHR129C, strain ARP1, stronger effect = lower value 1.01 | locus YHR142W, strain chs7, stronger effect = lower value 1 | locus YHR200W, strain rpn10, stronger effect = lower value 1.01 | locus YIL066C, strain RNR3, stronger effect = lower value 1.01 | locus YIL073C, strain SPO22, stronger effect = lower value 0.95 | locus YIL125W, strain kgd1, stronger effect = lower value 0.991 | locus YIR030C, strain dcg1, stronger effect = lower value 1 | locus YJL092W, strain hpr5, stronger effect = lower value 0.988 | locus YJL095W, strain BCK1 (second series), stronger effect = lower value 1 | locus YJL095W, strain BCK1, stronger effect = lower value 0.831 and 1.06 | locus YJL115W, strain asf1, stronger effect = lower value 0.988 | locus YJL129C, strain trk1, stronger effect = lower value 0.981 | locus YJL134W, strain LCB3, stronger effect = lower value 1 | locus YJL154C, strain vps35, stronger effect = lower value 0.981 | locus YJL164C, strain tpk1, stronger effect = lower value 1.01 | locus YJL166W, strain qcr8, stronger effect = lower value 0.985 | locus YJL168C, strain set2, stronger effect = lower value 1.02 | locus YJL187C, strain SWE1 (second series), stronger effect = lower value 0.976 | locus YJR043C, strain POL32, stronger effect = lower value 0.964 | locus YJR066W, strain TOR1, stronger effect = lower value 0.986 | locus YKL009W, strain mrt4, stronger effect = lower value 0.962 | locus YKL068W, stronger effect = lower value 0.991 | locus YKL085W, strain MDH1 (second series), stronger effect = lower value 0.963 | locus YKL085W, strain MDH1, stronger effect = lower value 0.963 | locus YKL160W, strain elf1, stronger effect = lower value 1.02 | locus YKR001C, strain vps1, stronger effect = lower value 0.98 | locus YKR026C, strain gcn3, stronger effect = lower value 0.983 | locus YKR091W, strain srl3, stronger effect = lower value 0.987 | locus YLL001W, strain dnm1, stronger effect = lower value 1 | locus YLL026W, stronger effect = lower value 0.99 | locus YLL041C, strain sdh2, stronger effect = lower value 0.998 | locus YLR027C, strain aat2, stronger effect = lower value 1.01 | locus YLR058C, strain SHM2, stronger effect = lower value 1.01 | locus YLR102C, strain apc9, stronger effect = lower value 1.01 | locus YLR113W, strain HOG1, stronger effect = lower value 1.02 | locus YLR221C, strain rsa3, stronger effect = lower value 0.961 | locus YLR258W, strain gsy2, stronger effect = lower value 0.998 | locus YLR262C, strain YPT6 (second series), stronger effect = lower value 0.994 | locus YLR262C, strain YPT6, stronger effect = lower value 0.789 | locus YLR268W, strain sec22, stronger effect = lower value 1 | locus YLR320W, strain mms22, stronger effect = lower value 0.968 | locus YLR330W, strain CHS5, stronger effect = lower value 0.974 | locus YLR342W, strain FKS1 (second series), stronger effect = lower value 0.986 | locus YLR342W, strain FKS1, stronger effect = lower value 0.989 | locus YLR357W, strain rsc2, stronger effect = lower value 0.968 | locus YLR370C, strain arc18, stronger effect = lower value 1.01 | locus YLR371W, strain rom2, stronger effect = lower value 0.998 | locus YLR384C, strain iki3, stronger effect = lower value 0.984 | locus YLR418C, strain cdc73, stronger effect = lower value 0.929 | locus YML016C, strain PPZ1, stronger effect = lower value 1.04 | locus YML032C, strain rad52, stronger effect = lower value 0.99 | locus YML120C, strain ndi1, stronger effect = lower value 1 | locus YML124C, strain tub3, stronger effect = lower value 1.01 | locus YMR058W, strain fet3, stronger effect = lower value 0.992 | locus YMR078C, strain ctf18, stronger effect = lower value 1.01 | locus YMR125W, strain sto1, stronger effect = lower value 1.01 | locus YMR129W, stronger effect = lower value 0.992 | locus YMR205C, strain PFK2, stronger effect = lower value 0.994 | locus YMR223W, strain ubp8, stronger effect = lower value 1 | locus YMR231W, strain pep5, stronger effect = lower value 0.966 | locus YNL067W, strain RPL9B, stronger effect = lower value 0.869 | locus YNL071W, strain lat1, stronger effect = lower value 0.998 | locus YNL183C, strain NPR1, stronger effect = lower value 0.995 | locus YNL209W, strain ssb2, stronger effect = lower value 1 | locus YNL233W, strain BNI4, stronger effect = lower value 0.96 | locus YNL250W, strain rad50, stronger effect = lower value 0.973 | locus YNL271C, strain bni1, stronger effect = lower value 0.998 | locus YNL298W, strain CLA4, stronger effect = lower value 0.989 | locus YNL307C, strain MCK1, stronger effect = lower value 1.02 | locus YNL322C, strain KRE1 (second series), stronger effect = lower value 0.979 | [3] 0.973 | locus YNR049C, strain mso1, stronger effect = lower value 0.976 | locus YNR052C, strain pop2, stronger effect = lower value 0.964 | locus YOL006C, strain TOP1, stronger effect = lower value 0.917 | locus YOL012C, strain htz1 1.09 | locus YOL147C, strain pex11, stronger effect = lower value 1.02 | locus YOR001W, strain rrp6, stronger effect = lower value 0.944 | locus YOR061W, strain CKA2, stronger effect = lower value 1.03 | locus YOR069W, strain VPS5, stronger effect = lower value 1.02 | locus YOR070C, strain gyp1, stronger effect = lower value 0.983 | locus YOR080W, strain dia2, stronger effect = lower value 0.969 | locus YOR083W, strain WHI5, stronger effect = lower value 1.02 | locus YOR106W, strain vam3, stronger effect = lower value 0.995 | locus YOR136W, strain idh2, stronger effect = lower value 0.995 | locus YOR144C, strain elg1, stronger effect = lower value 1.01 | locus YOR231W, strain MKK1, stronger effect = lower value 1.02 | locus YOR265W, strain rbl2, stronger effect = lower value 0.997 | locus YOR270C, strain vph1, stronger effect = lower value 0.932 | locus YOR290C, strain snf2, stronger effect = lower value 0.995 | locus YOR316C, strain cot1, stronger effect = lower value 1.01 | locus YPL051W, strain arl3, stronger effect = lower value 0.991 | locus YPL078C, strain atp4, stronger effect = lower value 1.01 | locus YPL106C, strain sse1, stronger effect = lower value 1.03 | locus YPL240C, strain hsp82, stronger effect = lower value 1.02 | locus YPL241C, strain CIN2, stronger effect = lower value 1.02 | locus YPL256C, strain CLN2, stronger effect = lower value 1.06 | locus YPR119W, strain clb2, stronger effect = lower value 1.01 | locus YPR141C, strain kar3, stronger effect = lower value 1 | locus YPR163C, strain tif3, stronger effect = lower value 1.01 | locus YPR167C, strain met16, stronger effect = lower value 1.01 | strain wtn01, stronger effect = lower value 0.993
0.85 (active) and 1.03 (inactive): locus YHR030C, strain SLT2, stronger effect = lower value
